High-throughput results deposited in PubChem by several laboratories.
Only some compounds are listed: those with a hit (about 9.6% of all), similar ones and a draw of the others.
L major viab – reduces viability of Leishmania major promastigotes; resazurin fluorescence viability; inhibition, % at 10 µM; 200,000 tested, 9% active; in the data active means inhibition above about 50%;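 further: promastigotes grown with compound for 44 hours at 28 °C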
INS promoter inh – TRM-6 insulin promoter activity inhibition; 130,000 tested, 0.9% active; TRM-6 cells (human fetal islet line), insulin promoter-eGFP reporter, imaging; reporter expression induced with tamoxifen; inhibition, % at 2 µM; AID 1273;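 active means inhibition above the mean plus 3 SD, with well images judged a real hit on visual review, cut at about 60% in these data, passing the limit was not always enough; inconclusive means inhibition over the cutoff but images rejected on review; inactive means inhibition not above the cutoff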
HCT116 bCat-KO – beta-catenin-lacking colon tumor cell growth suppression; HCT116 beta-catenin knockout viability, CellTiter-Glo, 60 h; hits give low values; viability, % at 10 µM; 140,000 tested, 1.5% active;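 active means viability at or under a set limit, the compound median less 4 SD, cut at about 6% in these data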;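 further: 0% = Hyamine 1622 control at 20 µM and 100% = untreated cell control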
HCT116 PTEN-null – growth suppressors of cells with PTEN tumor suppressor deletion; HCT116 PTEN-null viability, CellTiter-Glo, 60 h; hits give low values; viability, % at 10 µM; 140,000 tested, 1.2% active;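 active means viability at or below a set limit, 4 SD under the median of all tested compounds, cut at about 3.7% in these data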;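 further: PTEN knockout HCT116 line with beta catenin targeted HCT116 as companion control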
Ins promoter up – MIN6 insulin promoter up-regulation; 190,000 tested, 0.3% active; AID 1625; z-score at 5 µM; MIN6 insulin promoter-GFP reporter, high-content imaging; hits give high values;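 active means z-score above 3 at 5 µM with at least 500 cells counted in the well; inconclusive means wells under 500 cells, flagged as cytotoxic or low count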
Autophagy HCS – autophagy modulation, high-content screen | calls only at 10 µM (by protocol) | MEF GFP-LC3 puncta imaging; test concentration mostly 10 µM | 190,000 tested, 0.98% active | AID 463193;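 active means percentage of spot-positive cells more than 3 SD above its plate mean, without a fluorescence outlier flag or 80% toxicity; inconclusive means no clear call, values can overlap the other calls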;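 further: spot-positive cell cutoff set from DMSO-treated cells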
An asterisk follows results filed as active; i = inactive; ? = inconclusive; · = no result given; + = active, no number.

SMILES | L major viab | INS promoter inh | HCT116 bCat-KO | HCT116 PTEN-null | Ins promoter up | Autophagy HCS
COc1ccc(-c2nnc(S/C(=C/c3ccc(Cl)cc3)C(=O)O)o2)cc1 | -5 | 40 | · | · | 2 | i
COC(=O)C(C)(C)ONC(=O)Nc1ccccc1Cl | 21 | · | · | · | 1.2 | i
CC(C)NC(=O)C1CCN(C2CCN(C(=O)c3scc4c3CCCC4)CC2)CC1 | 52* | · | · | · | 0.83 | i
CCOC(=O)c1ccc(NC(=S)NN2CCOCC2)cc1 | 53* | 5 | 101 | 101 | -0.02 | i
CCOC(=O)c1ccc(NC(=O)CSc2nc3c(c(=O)n2CC)SC(C)C3)cc1 (configuration not stated) | 53* | · | 70 | 88 | -0.7 | i
CCOc1ccc(CNCc2ccccc2Cl)cc1 | -1 | · | · | · | -0.51 | i
OCC1(CCc2ccccc2)CCN(Cc2cccn2-c2cccnc2)CC1 | 61* | · | · | · | 0.07 | i
COc1cccc(CN2CCN(C3CCN(c4ccccc4F)CC3)CC2CCO)c1 (configuration not stated) | 95* | · | · | · | 0.03 | i
CC(=O)N(Cc1ccc(F)cc1)C1=C(NCCc2ccccc2)C(=O)c2ccccc2C1=O | 100* | -16 | 1.9* | 2.3* | -2.2 | i
COc1cc2nc(SCc3c(C)noc3C)n(CCC3=CCCCC3)c(=O)c2cc1OC | 62* | · | 50 | 48 | 2.2 | +
CC(C)Nc1nc(NC(C)C)nc(N(C)C#N)n1 | -2 | 77* | 89 | 92 | 1.5 | i
CCOC(=O)c1cc(C)sc1/N=C/C1C(=O)CC(C)(C)CC1=O | 2 | 41 | 94 | 97 | 0.76 | i
CSCC(C)N1CCC(CO)(CCCc2ccccc2)CC1 (configuration not stated) | 91* | · | · | · | -0.04 | i
c1ccc(Nc2c(-c3ccco3)nc3ccccn23)cc1 | 49 | -28 | 64 | 65 | -0.56 | i
CCCCOc1ccc(OCCCN2CCOCC2)cc1 | 100* | -23 | 84 | 90 | · | i
O=c1cc(N2CCc3ccccc32)[nH]c(=O)n1-c1ccc(Br)cc1 | -9 | · | 90 | 89 | 0.71 | i
Cc1ccc(NC(=O)N(Cc2cc3cc(C)cc(C)c3[nH]c2=O)CC2COCCO2)cc1 (configuration not stated) | 46 | 45 | 79 | 66 | -0.38 | i
COc1cnc(-c2ccccn2)nc1Oc1c(C)cccc1C | 72* | -15 | · | · | -3 | i
CCC(NC(=O)c1ccccc1NC(=O)c1ccco1)C(=O)O (configuration not stated) | 89* | · | 109 | 103 | 0.56 | i
CCOC(=O)CN(C(=O)CSc1nnc2c(n1)[nH]c1ccc(OC)cc12)c1ccc(F)cc1 | 90* | · | 73 | 76 | · | i
COc1ccccc1-n1c(SCc2cc(=O)oc3cc(O)ccc23)nc2ccccc2c1=O | 4 | 23 | 85 | 85 | 0.58 | i
COc1ccc(-n2c(NCCN(C)C)nc3sc4c(c3c2=O)CCCCC4)cc1 | 58* | 15 | 56 | 43 | -0.22 | i
COc1ccc(N(Cc2ccccc2)S(=O)(=O)c2cccc(C(=O)NC3=NCCS3)c2)cc1 | 8 | -21 | 70 | 58 | -0.37 | i
Cc1cc(NC(=O)COc2ccc(N(C)S(=O)(=O)c3ccccc3)cc2)no1 | 0 | 79* | 109 | 95 | 0.75 | i
CCOC(=O)c1c(C(C)(C)C)oc2ccc(O)cc12 | 100* | -33 | 83 | 78 | -0.65 | i
CN(CC(O)COc1c(F)cc(Br)cc1F)C1CCCCC1 (configuration not stated) | 84* | -13 | 94 | 89 | · | i
CCC(C)NCCCOc1cc(Cl)ccc1Cl (configuration not stated) | 100* | -46 | 77 | 85 | · | i
